From PubChem BioAssay (NCI) come the findings set out here.

SMILES strings stand for the structures. About 83,000 compounds went through this panel and 20% of them were active in at least one assay; those are over-represented in the sample as a whole.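 Negative percent growth values reflect cell death: -40 means 40% of the cells present at the start died, and -100 means all died.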 Values without a mark were called inactive. Activity calls are given as the source filed them. The calls were made as follows: active = growth percent below 10; inactive = the rest.

What all share (test): NCI-60 one-dose screen, 48 h (100 = growth as untreated, 0 = no growth, -100 = all killed)
Common to all, as to conditions: 10 µM unless noted

Experiment [1] concerns NCI-H23 lung.
For experiment [2], the system named is NCI-H226 lung.
For experiment [3], the system named is NCI-H322M lung.
Experiment [4] concerns HOP-62 NSCLC.
Experiment [5] has as its system NCI-H460 lung.
For experiment [6], the system named is HOP-92 NSCLC.
For experiment [7], the system named is NCI-H522 lung.
The subject of experiment [8] is A549/ATCC NSCLC.
Experiment [9] has as its system 786-0 renal.
In experiment [10] the test system is COLO 205 colon.
Experiment [11] deals with DU-145 prostate.
Experiment [12] relates to K-562 leukemia.
For experiment [13], the system named is MALME-3M melanoma.
Experiment [14] relates to MDA-MB-231 breast.
Experiment [15] deals with RXF 393 renal.
Experiment [16] has as its system SF-268 CNS.
Experiment [17] deals with SF-295 CNS.
Experiment [18] relates to SF-539 CNS.
Experiment [19] deals with UACC-257 melanoma.
Experiment [20] concerns M14 melanoma.

Regarding `O=S(=O)(Oc1ccc(-c2cn3ccoc3n2)cc1)C1CCCCC1`, the growth is 102% in experiment [1]; 86.7% in experiment [2]; 101% in [3]; 105% in [4]; 100% in experiment [5]; 99.9% in [6]. Moreover, the growth is 87.9% in experiment [7]; 99.4% in experiment [8]; 100% in experiment [9]; 103% in experiment [10]; 107% in experiment [11]; 89.5% in experiment [12]. Moreover, the growth in experiment [13] was 103%; in [14], 105%; in experiment [15], 122%; in [16], 108%; in [17] it was 93.8%; in experiment [18] it was 97%. For the same compound, the growth in experiment [19] was 106%; in [20], 104%.
Turning to `C#CCN(C)CCCOc1ccc(NC(=O)CCCCCCC(=O)NO)cc1Cl`, the growth is 28.1% in [1]; 63.1% in experiment [2]; 26.5% in [3]; 30.1% in experiment [4]; 25.8% in experiment [5]; -14% (active) in experiment [6]. Further, the growth was 12.8% in experiment [7]; 20.5% in experiment [8]; 39.3% in experiment [9]; -26.1% (active) in experiment [10]; 26.3% in experiment [11]; 18.5% in experiment [12]. Besides, the growth in [13] was 21.1%; in [14] it was 16.3%; in [15] it was -44.3% (active); in [16], 39.3%; in experiment [17], 7.83% (active); in experiment [18], 20.3%. Further, the growth is 25.6% in [19] and 23% in experiment [20].
As to `C/C(=N/N)c1nnn(-c2ccc(Br)cc2)c1C`, the growth in experiment [1] was 99.6%; in experiment [2], 91.5%; in [3], 95.7%; in experiment [4], 93.7%; in [5], 102%; in experiment [6] it was 93.4%. Moreover, the growth is 91.5% in experiment [7]; 99.4% in experiment [8]; 103% in experiment [9]; 115% in experiment [10]; 108% in experiment [11]; 91.2% in [12]. In addition, the growth in experiment [13] is 102%; in experiment [14], 101%; in experiment [15] it was 103%; in [16], 97.8%; in experiment [17] it was 94.2%; in [18], 93.1%. Besides, the growth in experiment [19] and in experiment [20] was 105% throughout.
Regarding `CNC(=O)c1cc(N2CCc3cc(NC(=O)Nc4ccc(N5CCN(C)CC5)c(C(F)(F)F)c4)ccc32)ccn1`, the growth was 88.4% in [1]; 99.4% in experiment [2]; 96.6% in experiment [3]; 76.7% in [4]; 62.6% in [5]; 69% in experiment [6]. Further, the growth in experiment [7] is 103%; in experiment [8] it was 68.6%; in [9] it was 29.3%; in [10], 104%; in experiment [11], 84.6%; in experiment [12] it was 0.938% (active). The growth in [13] was 67.8%; in experiment [14] it was 74.3%; in experiment [15], -16% (active); in experiment [16], 80.4%; in experiment [17], -49.8% (active); in experiment [18] it was 16.8%. Further, the growth is 104% in experiment [19] and 61.6% in [20].
In the case of `Cc1csc(/N=C(N)/N=C(\N)c2cccs2)n1`, the growth in experiment [1] is 90.5%; in experiment [2], 99.1%; in experiment [3], 100%; in [4], 103%; in experiment [5], 104%; in experiment [6], 69.1%. The growth is 98.9% in experiment [7]; 102% in experiment [8]; 112% in experiment [9]; 109% in experiment [10]; 110% in experiment [11]; 95.7% in experiment [12]. Moreover, the growth in experiment [13] is 102%; in [14], 99.5%; in [15], 106%; in experiment [16], 103%; in [17], 113%; in experiment [18], 99.1%. The growth in experiment [19] is 104%; in experiment [20], 99.1%.
In the case of `N#Cc1c(-c2ccc(F)cc2)cc(-c2c[nH]c3ccccc23)nc1-c1c[nH]c2ccccc12`, the growth is 100% in experiment [1]; 94% in experiment [2]; 106% in [3]; 101% in experiment [4]; 104% in [5]; 93.4% in experiment [6]. Besides, the growth in experiment [7] was 97%; in experiment [8], 101%; in experiment [9], 99.5%; in experiment [10] it was 113%; in experiment [11] it was 106%; in [12] it was 105%. Also, the growth in experiment [13] is 102%; in [14], 102%; in [15], 112%; in [16] it was 101%; in [17] it was 103%; in [18], 100%. For the same compound, the results for the growth in [19] and in [20] were 107% and 97.4%, respectively.
In the case of `CCNC(=O)Oc1ccc(/C(=C(/C)c2ccc(OC)cc2)c2ccc(OCCN3CCCCCC3)cc2)cc1`, the growth in experiment [1] is 52.8%; in experiment [2] it was 87.4%; in experiment [3], 80.9%; in [4] it was 31.9%; in experiment [5] it was 16.7%; in [6], 49.5%. Moreover, the growth in [7] is 93.1%; in experiment [8], 54.4%; in experiment [9], 35.5%; in [10] it was -41.1% (active); in experiment [11], 76%; in [12] it was 2.3% (active). Also, the growth was -3.44% (active) in experiment [13]; 46.8% in [14]; 12.3% in experiment [15]; 64% in experiment [16]; -20.9% (active) in experiment [17]; 18.4% in [18]. In addition, the growth in experiment [19] is -32.4% (active); in experiment [20] it was -73.3% (active).
As for `C1=CC(c2nn3c(-c4ccccc4)nnc3s2)=Cc2ccccc2O1`, the growth in experiment [1] was 75.8%; in [2] it was 31.7%; in [3] it was 96.3%; in experiment [4], 105%; in [5] it was 87.2%; in experiment [6], 55.9%. Also, the growth is 83.8% in [7]; 89.7% in [8]; 91.8% in experiment [9]; 90.2% in [10]; 84.8% in [11]; 43.5% in [12]. Moreover, the growth in experiment [13] is 74.1%; in experiment [14] it was 78.3%; in experiment [15], 22.7%; in [16] it was 77.8%; in [17], 97.9%; in experiment [18], 71.7%. Further, the growth in [19] was 67.8%; in experiment [20], 65%.
